Screens as filed in PubChem.
An excerpt weighted towards active compounds, which were near 27% of everything screened.
sEH act – soluble epoxide hydrolase (human) activation; P34913; purified human sEH enzymatic activity, activator screen; activation, % at 2 µM; 91,000 tested, 0.04% active; AID 717; in the data active = activation above about 37%
CYP2C9 activ – activators of human CYP2C9; recombinant CYP2C9, luciferin-H conversion, luminescence; hits give high values; factor 1 = untreated enzyme, 0 = blocked; activation factor at 5 µM; 96,000 tested, 1.4% active;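 active = activation factor of 2 or more for CYP2C9 at a 5 µM dose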;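 note: 0 = sulfaphenazole-blocked wells and 1 = vehicle-only wells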
Target sequence (P11712 whole entry, looked up): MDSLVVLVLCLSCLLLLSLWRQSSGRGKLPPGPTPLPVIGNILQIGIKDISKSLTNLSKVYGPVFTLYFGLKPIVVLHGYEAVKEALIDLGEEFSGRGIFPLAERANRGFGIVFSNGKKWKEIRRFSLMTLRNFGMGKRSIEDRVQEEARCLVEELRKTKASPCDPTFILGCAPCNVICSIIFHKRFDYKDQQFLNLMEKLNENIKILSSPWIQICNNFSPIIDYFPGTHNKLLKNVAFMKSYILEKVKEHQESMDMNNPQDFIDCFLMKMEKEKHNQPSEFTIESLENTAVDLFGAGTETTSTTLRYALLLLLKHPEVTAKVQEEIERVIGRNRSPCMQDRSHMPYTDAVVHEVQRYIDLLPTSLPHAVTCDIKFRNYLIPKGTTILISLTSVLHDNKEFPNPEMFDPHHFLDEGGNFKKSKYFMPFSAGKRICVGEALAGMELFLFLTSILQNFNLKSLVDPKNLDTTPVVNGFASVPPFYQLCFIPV
CYP2C19 activ – activators of human cytochrome P450 2C19 | 96,000 tested, under 10 active | recombinant CYP2C19, luciferin-H EGE luminescence; hits give high values; 0 = fully inhibited enzyme, 1 = untreated enzyme | AID 1025 | activation factor at 5 µM;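 active = activation factor of at least 2 at 5 µM in the primary screen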;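 note: 0 = wells with 2.5 mM tranylcypromine and 1 = vehicle-only wells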
CYP2C19 inhib – blocks human cytochrome P450 2C19; P33261; CYP2C19 Supersomes, luciferin-H EGE luminescence, 30 min; inhibition, % at 5 µM; 96,000 tested, 21% active; AID 778;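 active = CYP2C19 inhibition above a set limit at 5 µM in the primary screen, cut at about 50% in these data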;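 note: plate controls were negative control wells for no effect and 2.5 mM tranylcypromine positive control for full effect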
sEH inh – inhibitors of human soluble epoxide hydrolase | P34913 | recombinant human sEH enzymatic activity assay | inhibition, % at 2 µM | 91,000 tested, 0.34% active | AID 707; in the data active = inhibition above about 80%
CYP2C9 inhib – blocks human cytochrome P450 2C9; 96,000 tested, 20% active; CYP2C9 Supersomes, luciferin-H conversion, luminescence; AID 777; inhibition, % at 5 µM;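 active = blocking of liver enzyme CYP2C9 beyond about 50% at 5 µM, limit read from the data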
Numbers without * were called inactive.

Results for OC1(CN2CCOCC2)C2CC3CC(C2)CC1C3 (stereo unspecified) ?
CYP2C9 activ: 1.3; CYP2C19 activ: 1; CYP2C19 inhib: 4; CYP2C9 inhib: -30

Results for CC(C)CCC1(CN2CCCC2=O)C(=O)NC(=O)NC1=O ?
sEH act: 12; sEH inh: -13

Results for O=C1NC(=S)NC(=O)C1C/C=C/c1ccccc1 ?
sEH act: -2; CYP2C9 activ: 1; CYP2C19 activ: 1; CYP2C19 inhib: -3; sEH inh: -1; CYP2C9 inhib: -1

What do the screens show for `O=C(COc1ccc(Br)cc1)N1CCN(Cc2c[nH]c3ccccc23)CC1`?
sEH act: -14; CYP2C9 activ: 0.1; CYP2C19 activ: 0.1; CYP2C19 inhib: 86*; sEH inh: 16; CYP2C9 inhib: 89*

How did CC(C)CC(=O)NC(Oc1ccc(Cl)cc1)C(Cl)(Cl)Cl (stereo unspecified) do in these assays?
sEH act: -10; CYP2C9 activ: 0.7; CYP2C19 activ: 0.2; CYP2C19 inhib: 82*; sEH inh: 8; CYP2C9 inhib: 31

What do the screens show for `CCOC(=O)c1c(-n2c(C)cc(/C=C3/C(=O)NC(=O)N(CC)C3=O)c2C)sc2c1CCCC2`?
sEH act: 8; sEH inh: -10

Results for CCC(C(=O)N1CCC2(CC1)OCCO2)c1ccccc1 (stereo unspecified) ?
sEH act: -4; sEH inh: 4

Results for CC(=NCc1ccc2c(c1)OCO2)c1c(O)n(C)c(=O)n(C)c1=O ?
sEH act: 2; CYP2C9 activ: 0.8; CYP2C19 activ: 0.9; CYP2C19 inhib: 7; sEH inh: -1; CYP2C9 inhib: 23

Results for CCC(=NCCc1c[nH]c2ccccc12)c1c(O)n(C)c(=O)n(C)c1=O ?
sEH act: -8; CYP2C9 activ: 0.5; CYP2C19 activ: 0.4; CYP2C19 inhib: 59*; sEH inh: 7; CYP2C9 inhib: 50*

What do the screens show for `COc1ccc(OCC(=O)N2CCN(C(C)C)CC2)cc1`?
sEH act: -5; sEH inh: 5

How did NCC(CC(=O)O)c1ccc(Cl)cc1 (stereo unspecified) do in these assays?
sEH act: 12; CYP2C9 activ: 1.2; CYP2C19 activ: 1.1; CYP2C19 inhib: -14; sEH inh: -11; CYP2C9 inhib: -15

What do the screens show for `CN(C)c1ccc(NC(=O)CN2C(=O)CN=C(c3ccccc3)c3ccccc32)cc1`?
sEH act: 10; CYP2C9 activ: 1; CYP2C19 activ: 0.3; CYP2C19 inhib: 65*; sEH inh: -13; CYP2C9 inhib: 1

What do the screens show for `Cc1nn(Cc2ccccc2Cl)c(Cl)c1C(=O)OCC(=O)NCc1ccco1`?
sEH act: -2; CYP2C9 activ: 1; CYP2C19 activ: 1; CYP2C19 inhib: -4; sEH inh: 2; CYP2C9 inhib: -5

How did CCC1CCCCN1P(=O)(c1ccc(C)o1)C(C)(C)C (stereo unspecified) do in these assays?
sEH act: -11; CYP2C9 activ: 1; CYP2C19 activ: 1; CYP2C19 inhib: 1; sEH inh: 14; CYP2C9 inhib: -4

Results for CCOC(=O)c1c(C)n(Cc2ccccc2)c2ccc(OCC(O)Cn3nc(C)cc3C)cc12 (stereo unspecified) ?
sEH act: 0; sEH inh: 0

How did O=c1cccc2n1CC1CC2CN(S(=O)(=O)c2ccccc2)C1 (stereo unspecified) do in these assays?
sEH act: 6; CYP2C9 activ: 1.1; CYP2C19 activ: 1; CYP2C19 inhib: -3; sEH inh: -7; CYP2C9 inhib: -8

What do the screens show for `CN1CCN(c2nccc3c2ncn3C)CC1`?
sEH act: -1; CYP2C9 activ: 1.1; CYP2C19 activ: 1.2; CYP2C19 inhib: -16; sEH inh: 1; CYP2C9 inhib: -14

Results for Cc1ccc(S(=O)(=O)Nc2cc(C(=O)N3CCC4(CC3)OCCO4)ccc2N2CCCCC2)cc1 ?
sEH act: -13; CYP2C9 activ: 0.4; CYP2C19 activ: 0.5; CYP2C19 inhib: 54*; sEH inh: 14; CYP2C9 inhib: 63*

How did CC(C)(C)C(O)C(Oc1ccc(Cl)cc1)n1cncn1 (stereo unspecified) do in these assays?
sEH act: -4; CYP2C9 activ: 0.4; CYP2C19 activ: 0; CYP2C19 inhib: 95*; sEH inh: 6; CYP2C9 inhib: 58*

How did CN(C)P(=O)(C(Cl)=C(N1CCCCC1)N1CCCCC1)N(C)C do in these assays?
sEH act: 3; CYP2C9 activ: 0.8; CYP2C19 activ: 0.3; CYP2C19 inhib: 69*; sEH inh: -3; CYP2C9 inhib: 16

Results for CNP(=S)(NC)OCCOc1ccc(OC)cc1 ?
sEH act: 8; CYP2C9 activ: 0.5; CYP2C19 activ: 0.2; CYP2C19 inhib: 84*; sEH inh: -7; CYP2C9 inhib: 47

What do the screens show for `COC(=O)C1=C(N)Oc2c(c(=O)oc3ccccc23)C1c1cccnc1` (stereo unspecified)?
sEH act: -4; CYP2C9 activ: 0.1; CYP2C19 activ: 0.8; CYP2C19 inhib: 23; sEH inh: 6; CYP2C9 inhib: 92*

How did CN(C)c1ccc(CN2CC=C(c3ccc(F)cc3)CC2)cc1 do in these assays?
sEH act: 10; CYP2C9 activ: 1.1; CYP2C19 activ: 0.4; CYP2C19 inhib: 62*; sEH inh: -10; CYP2C9 inhib: -7

Results for CCOc1ccc(-n2c(O)c(C=NCCN3CCNCC3)c(=O)[nH]c2=O)cc1 ?
sEH act: 2; CYP2C9 activ: 1.1; CYP2C19 activ: 0.9; CYP2C19 inhib: 8; sEH inh: -2; CYP2C9 inhib: -6

Results for CC(C)OCCCNC(=O)c1c(N)n(Cc2cccs2)c2nc3ccccc3nc12 ?
CYP2C9 activ: 0.1; CYP2C19 activ: 0.9; CYP2C19 inhib: 14; CYP2C9 inhib: 91*

How did COc1cccc(Oc2c(C)oc3cc(OC(=O)N(C)C)ccc3c2=O)c1 do in these assays?
sEH act: 7; CYP2C9 activ: 0.6; CYP2C19 activ: 0.2; CYP2C19 inhib: 85*; sEH inh: -8; CYP2C9 inhib: 42

What do the screens show for `CC1(C)CN=C(NCc2ccccc2Cl)S1`?
sEH act: 6; CYP2C9 activ: 0.9; CYP2C19 activ: 0.4; CYP2C19 inhib: 65*; sEH inh: -6; CYP2C9 inhib: 9

How did Cc1cccc(CN2CCN(CC(=O)N3CCC4(CC3)OCCO4)C2=O)c1 do in these assays?
sEH act: -3; CYP2C9 activ: 0.9; CYP2C19 activ: 1; CYP2C19 inhib: 0; sEH inh: -2; CYP2C9 inhib: 11

What do the screens show for `CC(C(=O)N1CCC2(CC1)OCCO2)C1Sc2ccccc2NC1=O` (stereo unspecified)?
sEH act: 6; CYP2C9 activ: 0.9; CYP2C19 activ: 0; CYP2C19 inhib: 95*; sEH inh: -9; CYP2C9 inhib: 13
